Reference: paper PMC4336329 (PLoS ONE, 2015)
Out of some 310,000 compounds screened, about 14,000 (4.5%) showed an effect of 50% or more. The effect is printed as a negative number. Only a selection was taken, and strong results are over-represented in it overall.

Target: human ether-à-go-go-related gene (hERG) potassium channel (human, UniProt Q12809)
Experiment: primary screen, population patch clamp on CHO cells stably expressing hERG; higher = less effect of the substance
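Further: peak tail current of the secondary pulse compared with the same well before compound.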

Chain of human ether-à-go-go-related gene (hERG) potassium channel (Q12809 whole entry, looked up): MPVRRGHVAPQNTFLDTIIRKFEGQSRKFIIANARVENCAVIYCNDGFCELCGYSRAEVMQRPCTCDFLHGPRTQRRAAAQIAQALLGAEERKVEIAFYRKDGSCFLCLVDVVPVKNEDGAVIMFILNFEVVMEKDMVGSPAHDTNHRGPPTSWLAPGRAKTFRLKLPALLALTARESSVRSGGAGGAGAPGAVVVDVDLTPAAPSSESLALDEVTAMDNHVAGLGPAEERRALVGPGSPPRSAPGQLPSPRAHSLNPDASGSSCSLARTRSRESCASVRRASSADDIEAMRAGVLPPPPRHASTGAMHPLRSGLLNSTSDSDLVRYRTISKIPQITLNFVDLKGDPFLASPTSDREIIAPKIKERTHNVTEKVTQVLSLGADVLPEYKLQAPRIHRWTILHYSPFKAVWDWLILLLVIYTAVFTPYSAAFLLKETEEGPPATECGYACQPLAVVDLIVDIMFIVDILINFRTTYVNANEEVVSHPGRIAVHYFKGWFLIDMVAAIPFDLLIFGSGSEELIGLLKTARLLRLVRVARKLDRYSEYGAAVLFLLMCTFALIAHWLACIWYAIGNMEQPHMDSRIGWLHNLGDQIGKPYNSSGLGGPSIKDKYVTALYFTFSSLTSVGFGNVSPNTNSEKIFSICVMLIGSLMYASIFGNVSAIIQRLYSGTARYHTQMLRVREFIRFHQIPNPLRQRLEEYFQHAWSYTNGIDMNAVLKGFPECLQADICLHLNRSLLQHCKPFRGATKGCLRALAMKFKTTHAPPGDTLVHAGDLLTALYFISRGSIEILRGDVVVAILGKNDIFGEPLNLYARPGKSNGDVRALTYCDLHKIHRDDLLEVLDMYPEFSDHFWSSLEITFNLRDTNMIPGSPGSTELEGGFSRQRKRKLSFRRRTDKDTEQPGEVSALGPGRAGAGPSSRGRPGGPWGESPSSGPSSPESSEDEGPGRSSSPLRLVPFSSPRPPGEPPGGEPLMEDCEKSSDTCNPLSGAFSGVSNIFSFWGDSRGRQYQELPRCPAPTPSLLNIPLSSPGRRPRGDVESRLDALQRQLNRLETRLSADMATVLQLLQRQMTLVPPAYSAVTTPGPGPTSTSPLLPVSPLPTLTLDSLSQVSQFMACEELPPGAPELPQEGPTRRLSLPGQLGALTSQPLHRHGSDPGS

| Compound | hERG current change (%, negative = inhibition) at 10uM |
| --- | --- |
| CCN1CCN(C(=O)c2ccc(Cl)c(S(=O)(=O)N3CCOCC3)c2)CC1 | -0.549% |
| Cc1ccc2nc(N(CCCN(C)C)C(=O)COc3ccc(Cl)cc3)sc2c1.Cl | -8.71% |
| O=C1CC(=O)N(CCc2ccccc2)C(=O)N1CCc1ccccc1 | 6.19% |
| C=C1SC(=Nc2c(C)cccc2Cl)N(C(=O)c2sc3ccccc3c2Cl)C12CCCCC2 | 25.8% |
| Cc1ccnc(NC(=O)c2ccc(Cl)c(S(=O)(=O)N3CCCCC3)c2)c1 | -79.1% |
| COc1ccc(C)cc1NC(=O)CCNS(=O)(=O)c1cccc(C(F)(F)F)c1 | -27.6% |
| COc1cccc(/C=N/NC(=O)c2nnn(-c3nonc3N)c2C(C)C)c1 | 11.4% |
| c1ccc2sc(-c3ccc4c(c3)OCO4)nc2c1 | -3.16% |
| CCOc1ccc(N2CC(C(=O)NCCc3ccc(S(N)(=O)=O)cc3)CC2=O)cc1 (stereo not shown) | 12.1% |
| CCOc1cc(NCCN2CCOCC2)c([N+](=O)[O-])cc1OCC | -7.79% |
| COC(=O)C1=C(C(=O)OC)[C@@H]2N(C)c3ccc(OC)cc3[C@@]23C[C@@H](C(=O)OC)N(C(=O)NC2CCCCC2)C3=N1 | -26% |
| CN(C)S(=O)(=O)c1cc(NC(=O)CN2CCOCC2)ccc1Cl | 17.7% |
| CCN1CCN(c2cc(C)c3cc(NC(=O)c4cccnc4Cl)ccc3n2)CC1 | -6.83% |
| Cc1sc2nc(SCC(=O)NCc3ccco3)n(-c3ccccc3)c(=O)c2c1C | 8.63% |
| CN(C)c1nc(NCc2ccccc2)nc(SCC(N)=O)n1 | 7.76% |
| Cc1cc(=O)oc2cc(OCC(=O)Nc3ccccc3C(=O)O)ccc12 | 11.6% |
| O=C(Nc1cc(C(F)(F)F)ccc1Cl)C(Sc1cccc[n+]1[O-])c1ccccc1 (stereo not shown) | -14.5% |
| O=C(/C=C/c1ccccc1)N1CCC(c2ccccc2)C1 (stereo not shown) | -57.6% |
| CN1CCN(CCCNC(=O)c2ccc3c(c2)N(Cc2ccccc2)CCS3)CC1 | -23.6% |
| COC(CNC(=O)CNC(=S)N(CCCN1CCOCC1)Cc1cccs1)OC | 6.42% |
| CCOC(=O)c1c(C)[nH]c(C)c1C(=O)CSc1ncccn1 | -2.23% |

| Compound | hERG current change (%, negative = inhibition) at 10uM |
| --- | --- |
| COC(=O)C1=C(C(=O)OC)[C@@H]2N(Cc3ccccc3)c3ccccc3[C@@]23C[C@@H](C(=O)OC)N(C(=O)NC(C)(C)C)C3=N1 | -11.7% |
| CC(C)NC(=O)c1sc2nc3c(c(-c4cccs4)c2c1N)CN(C)CC3 | -25.8% |
| NC(=O)CC(NC(=O)c1cccc(Br)c1)c1ccc(NC2CCC2)c([N+](=O)[O-])c1 (stereo not shown) | -59.8% |
| O=Cc1ccc2oc3nc4n(c(=O)c3c(=O)c2c1)CCCS4 | -35.7% |
| COc1ccc(O)c(CN2CCC(n3nccc3NC(=O)C3CCCC3)CC2)c1 | -50.8% |
| CC(NCC(O)COCc1ccc(Cl)cc1)c1ccccc1.Cl (stereo not shown) | -43.1% |
| CN1CCN(S(=O)(=O)c2ccc(NC(=O)c3cccs3)cc2)CC1 | -11.3% |
| O=C1CS/C(=N\c2ccccn2)N1C1CCCCC1 | 13.7% |
| CN(Cc1ccccc1)C(=O)CN(Cc1ccccc1)S(C)(=O)=O | -4.6% |
| CC(C)C[C@@]12C(=O)N(c3cccc(Cl)c3)C(=O)N1[C@H](c1ccc(Cl)cc1)[C@@H]1C(=O)N(C3CCCCC3)C(=O)[C@@H]12 | 11.2% |
| CC(=O)N(CN1C(=O)CCC1=O)c1cccc(Cl)c1 | -17% |
| CCn1c(C2CCN(S(=O)(=O)c3ccc(OC)cc3)CC2)n[nH]c1=S | -18% |
| CC(OCC(O)CN(C)Cc1nc2ccccc2c(=O)[nH]1)c1ccc(Cl)cc1 (stereo not shown) | -34% |
| O=C(NCC(c1ccco1)N1CCc2ccccc2C1)c1ccc(F)cc1 (stereo not shown) | -10.7% |
| CC(=O)N(\C=C/C=C/C=C1\Sc2ccccc2C1=O)c1ccccc1 | -3.47% |
| CCOc1ccccc1CNCCc1ccc2c(c1)OCO2.Cl | -32.8% |
| CCOc1cc(C(=S)N2CCCCC2)ccc1OS(=O)(=O)c1ccc(Cl)cc1 | -1.37% |
| Cc1cccc(N2CCN(C(=O)c3ccc(CS(=O)Cc4ccc(Cl)cc4)o3)CC2)c1C (stereo not shown) | -57% |
| O=C(CN1C(=O)S/C(=C\c2ccc(C(=O)O)cc2)C1=O)Nc1ccccc1 | 19% |
| CCOc1ccc(Nc2ccc3nonc3c2[N+](=O)[O-])cc1 | 10.6% |
| CC(C)C(=O)Nc1ccc2c(c1)nc(CCN1CCN(c3ccccn3)CC1)n2C | -18.2% |

| Compound | hERG current change (%, negative = inhibition) at 10uM |
| --- | --- |
| C=CCc1ccc(OCCCN2CCCC(C)C2)c(OC)c1.O=C(O)C(=O)O (stereo not shown) | -65.8% |
| Cc1ccc(N2CCN(C(=O)c3cccc([N+](=O)[O-])c3)CC2)cc1Cl | -19.1% |
| COc1ccc(-c2nnc(-c3cc4c(ccc5ccccc54)oc3=O)o2)cc1 | -8.75% |
| O=C(CN(Cc1ccccc1)S(=O)(=O)c1ccc(Br)cc1)NCc1ccco1 | -51.6% |
| Cc1ccc(C(NC(=O)N2CCCC2)C(Cl)(Cl)Cl)cc1F (stereo not shown) | 19.1% |
| O=C(c1ccccc1Oc1ccc([N+](=O)[O-])cc1)N1CCOCC1 | -52% |
| c1ccc2c(c1)CCN(Cc1nnnn1Cc1ccc3c(c1)OCO3)C2 | -3.1% |
| O=C(CN1C2CCC1CC(O)(c1cccnc1)C2)Nc1ccc2c(c1)OCO2 (stereo not shown) | -53.1% |
| Cc1nccn1CCCNC(=O)CC1C(=O)NCCN1Cc1ccccc1C(F)(F)F (stereo not shown) | 9.64% |
| Cc1ccc(S(=O)(=O)N2CCN(C(=O)c3ccc(COc4ccccc4)o3)CC2)cc1 | -0.773% |
| CCN(CC(=O)NCc1ccc(Cl)cc1)C(=O)CCOc1ccc(C)cc1 | -82.6% |
| CN1CCN(NC(=O)c2ccc(Cl)cc2Cl)CC1 | 0.116% |
| CCCCNCCCOc1cc(Cl)ccc1Cl.O=C(O)C(=O)O | -54.3% |
| Cc1ccc(S(=O)(=O)N2CCN(C(=O)c3ccccn3)CC2)cc1 | 9.2% |
| O=C(c1ccccn1)N(Cc1ccco1)C1(C(=O)NC2CCCC2)CCCCC1 | -5.62% |
| O=C(NCCN1C(=O)S/C(=C\c2ccc(Cl)c(Cl)c2)C1=O)c1cnccn1 | 1.98% |
| OCCN1CCN(c2ncnc3c2sc2nc(N4CCOCC4)c4c(c23)CCC4)CC1 | -22.1% |
| NC(=O)c1ccc(N2CCN(S(=O)(=O)c3ccccc3)CC2)c([N+](=O)[O-])c1 | -58.7% |
| CCC1Oc2ccccc2N(CC(=O)NCCCN2CCN(Cc3ccccc3)CC2)C1=O (stereo not shown) | -42% |
| CCOc1ccc(-n2c(-c3ccccc3)c[nH]c2=S)cc1 | 20.6% |
| Cc1ccc2nc(N(CCCN(C)C)C(=O)c3ccc(S(=O)(=O)N4CCOCC4)cc3)sc2c1.Cl | -33.9% |

| Compound | hERG current change (%, negative = inhibition) at 10uM |
| --- | --- |
| NC(=O)Cn1cnc(-c2ccccc2)c1 | 9.58% |
| CCOc1ccc(OCC)c(S(=O)(=O)NCc2ccccc2)c1 | -10.1% |
| Nc1nc(CN2CCN(c3ccccc3)CC2)nc(N2CCCc3ccccc32)n1 | -39.6% |
| COc1ccc(CN(C)C2CCN(C)CC2)cc1OC | 21.8% |
| O=C(CN1C(=O)/C(=C/c2ccc(C(F)(F)F)cc2)Sc2ccccc21)NCCCN1CCOCC1 | -65.6% |
| COc1ccc(-c2[nH]ncc2CN2CCC(N3CCSCC3)CC2)c(F)c1 | 1.98% |
| CCN(CC)CC(O)Cn1c(-c2ccccc2Cl)nc2ccccc21 (stereo not shown) | -25.2% |
| O=C(NCc1ccccc1)c1onc(CSc2ccc(F)cc2)c1C(=O)NCCCN1CCOCC1 | -73.9% |
| COc1cccc(NC(=O)Cn2c(CCC(=O)O)ccc2-c2cccs2)c1 | 12.4% |
| CC(=O)Nc1ccccc1-c1nc2ccc(C(=O)N3CCN(c4cc(C)ccc4C)CC3)cc2[nH]c1=O | -23.5% |
| CCOc1ccc(N2CC(C(=O)Nc3nnc(Cc4ccccc4)s3)CC2=O)cc1 (stereo not shown) | 4.73% |
| COc1ccccc1N1CCN(C(=O)CCc2nnc3ccc(N4CCC(C)CC4)nn23)CC1 | -33.5% |
| COc1ccc(NC(=O)c2sc(SC)nc2N)cc1 | -0.0249% |
| O=C(CCN1C(=O)/C(=C/c2ccc(F)cc2)SC1=S)NCCCn1ccnc1 | -63.6% |
| COc1cccc(NC(=O)CC2(CC(=O)O)CCCC2)c1 | -39.8% |
| Cc1c(CN2CCC(CO)(CCOc3ccccc3)CC2)[nH]c2c(Cl)cccc12 | -60.5% |
| O=C(Nc1ccccc1C(F)(F)F)c1cc(S(=O)(=O)N2CCC3(CC2)OCCO3)ccc1F | -17.1% |
| COc1cccc(Cn2c(=O)oc3ccccc32)c1 | 4.3% |
| O=C(N1CCOCC1)N(Cc1ccco1)CC1CCCO1 (stereo not shown) | -48.5% |
